Measured values published in ChEMBL document CHEMBL4513145, “CO-ADD screening of Biotechnology Research Centre (C.R.B.t) (Algeria) compounds”.
Where “and” joins values, the source holds several entries; their conditions need not be identical. Equal values may be shown once. Results with a measured potency or affinity are listed apart.

What was measured:
Staphylococcus aureus = details: Concentration 32 ug.mL-1, ASSAY_TEST Inhibition of Bacterial Growth, detection method Absorption (OD600), MEDIA CAMHB, plate type 384well, NBS, CORNING #3640, time 18 hr
Escherichia coli = details: Concentration 32 ug.mL-1, ASSAY_TEST Inhibition of Bacterial Growth, detection method Absorption (OD600), MEDIA CAMHB, plate type 384well, NBS, CORNING #3640, time 18 hr

Compound `CCCCCCCC1CN(S(=O)(=O)c2ccc(C)cc2)N(C(=O)OC(C)(C)C)C1=O` (configuration not stated) has an Inhibition (Staphylococcus aureus) of 0.71% and an Inhibition (Escherichia coli) of -11.74%.

For `CC(C)(C)OC(=O)N1C(=O)C(Cc2ccccc2)CN1S(=O)(=O)c1ccc([N+](=O)[O-])cc1` (configuration not stated), the Inhibition (Staphylococcus aureus; 32 ug/mL) was 9.07% and 7.14% and -8.81% and the Inhibition (Escherichia coli; 32 ug/mL) was -5.13% and -6.6% and -4.72%.

`CC1CN(S(=O)(=O)c2ccc([N+](=O)[O-])cc2)N(C(=O)OC(C)(C)C)C1O` (configuration not stated) gave an Inhibition (Staphylococcus aureus) of 60.53% and an Inhibition (Escherichia coli) of -0.56%.

`CCCCCCCC1CN(S(=O)(=O)c2ccc(C)cc2)N(S(=O)(=O)c2ccc(C)cc2)C1O` (configuration not stated) showed an Inhibition (Staphylococcus aureus) of 7.71% and an Inhibition (Escherichia coli) of -1.55%.

For `Cc1ccc(S(=O)(=O)N2CC(Cc3ccccc3)C(=O)N2S(=O)(=O)c2ccc(C)cc2)cc1` (configuration not stated), the Inhibition (Staphylococcus aureus; 32 ug/mL) was -1.12% and 2.54% and the Inhibition (Escherichia coli; 32 ug/mL) was -8.26% and -4.89%.

In the case of `CCCCCCCC1CN(S(=O)(=O)c2ccc(C)cc2)N(C(=O)OC(C)(C)C)C1O` (configuration not stated), the Inhibition (Staphylococcus aureus) is reported as 6.71% and the Inhibition (Escherichia coli) is reported as -7.16%.

With `O=C1ON(C(=O)OCc2ccccc2)CC1Cc1ccccc1` (configuration not stated) the Inhibition (Staphylococcus aureus; 32 ug/mL) was 5.51% and 8.05% and the Inhibition (Escherichia coli; 32 ug/mL) was -4.21% and -4.06%.

With `CC1CN(S(=O)(=O)c2ccc([N+](=O)[O-])cc2)N(C(=O)OC(C)(C)C)C1=O` (configuration not stated) the Inhibition (Staphylococcus aureus; 32 ug/mL) was 12.53% and 22.23% and 12.31% and the Inhibition (Escherichia coli; 32 ug/mL) was -2.77% and -4.85% and -5.54%.

In the case of `Cc1ccc(S(=O)(=O)N2CC(C)C(=O)N2S(=O)(=O)c2ccc(C)cc2)cc1` (configuration not stated), the Inhibition (Staphylococcus aureus; 32 ug/mL) is reported as 12.43% and 4.65% and the Inhibition (Escherichia coli; 32 ug/mL) is reported as -5.27% and -6.97%.

Compound `CC1CN(C(=O)OCc2ccccc2)OC1O` (configuration not stated) has an Inhibition (Staphylococcus aureus) of 2.79% and an Inhibition (Escherichia coli) of -4.78%.

With `CC1CN(C(=O)OCc2ccccc2)OC1=O` (configuration not stated) the Inhibition (Staphylococcus aureus; 32 ug/mL) was 5.54% and 4.49% and 4.77% and the Inhibition (Escherichia coli; 32 ug/mL) was -4.89% and -2.17% and -2.01%.

Compound `O=C(OCc1ccccc1)N1CC(Cc2ccccc2)C(O)O1` (configuration not stated) has an Inhibition (Staphylococcus aureus) of 13.58% and an Inhibition (Escherichia coli) of -3.12%.

`CC1C(O)N(C(=O)OC(C)(C)C)N(S(=O)(=O)c2ccc([N+](=O)[O-])cc2)C1C` (configuration not stated) was tested, and the Inhibition (Staphylococcus aureus) was 14.48% and the Inhibition (Escherichia coli) was -1.81%.

`CC(C)(C)OC(=O)N1C(O)C2CCCC2N1S(=O)(=O)c1ccc([N+](=O)[O-])cc1` (configuration not stated) was tested, and the Inhibition (Staphylococcus aureus) was -6.71% and the Inhibition (Escherichia coli) was -4.07%.

In the case of `CC(C)(C)OC(=O)N1C(O)C(Cc2ccccc2)CN1S(=O)(=O)c1ccc([N+](=O)[O-])cc1` (configuration not stated), the Inhibition (Staphylococcus aureus; 32 ug/mL) is reported as 11.9% and 5.44% and 15.35% and the Inhibition (Escherichia coli; 32 ug/mL) is reported as 1.32% and -2.18% and -0.91%.

`O=C(OCc1ccccc1)N1OC(O)C2CCCCC21` (configuration not stated) gave an Inhibition (Staphylococcus aureus) of 6.89% and an Inhibition (Escherichia coli) of -5.21%.
